Screens as filed in PubChem.
TRPV1 agonist – agonists of human vanilloid receptor 1 (TRPV1) | activation, % at 8.33 µM | Q8NER1 | TRPV1-expressing cells, Fluo-8 calcium influx, agonist mode | 0.19% of 320,000 active; in the data active means activation above about 80%; inconclusive means between about 30% and that limit; further: 0% is about no effect
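TRPV1-expressing cells were cultured overnight at 35.5C and loaded with Fluo-8 calcium dye for 40 to 90 min at room temperature. After a 10 s baseline, compound was added and calcium influx was read kinetically for 3 min (ex 480/em 520 nm).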
RORgamma inh – ROR gamma (mouse) transcription inhibition; P51450; Drosophila S2 Gal4-RORgamma UAS-luciferase reporter, 20 h; Potency, µM (top dose mostly 53.6 µM), for the others: at the highest dose activity change, negative = inhibition, most hits filed as inhibitors; 5.4% of 310,000 active; further: potency means the concentration at half of the fitted maximal effect; on the % scale 0 is the no-effect control and ±100 the full control effect; nearly all actives have a fitted effect of over 60% in size
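Schneider cells (Drosophila), stable Gal4 DBD–ROR gamma + UAS-luc; 1 hr cmpd preincubation; Cu2+ induction 700 uM final; 20 hr ambient; luminescence.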
Gal4-VP16 FLuc – counter-screen for ROR gamma inhibitors: Gal4-VP16 reporter. Drosophila S2 Gal4-VP16 UAS-luciferase, luminescence, 20 h. Potency, µM (highest dose often 53.6 µM), inactives show at the highest dose activity, negative = inhibition, usual class: inhibitors. 3.5% of 310,000 active. AID 2546;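 further: Gal4-VP16 expression switched on by copper sulfate through the metallothionein promoter; potency means the concentration at half of the fitted maximal effect; on the % scale 0 is the no-effect control and ±100 the full control effect; nearly all actives have a fitted effect of over 50% in size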
TRPV1 potentiator – human TRPV1 potentiation. Q8NER1. TRPV1-expressing cells, Fluo-8 calcium influx, capsaicin EC20 potentiation. potentiation, % at 8.33 µM. 0.02% of 320,000 active; in the data active means potentiation above about 80%; inconclusive means between about 30% and that limit; further: 0% is about no effect
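Cells expressing TRPV1 were dye-loaded with Fluo-8 and read kinetically: 10 s baseline, 3 min after compound (agonist portion), then 2 min after EC20 capsaicin (allosteric enhancer portion). Calcium-bound dye fluorescence at 480/520 nm.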
uPA surface inh – inhibitors of cell surface uPA generation | AID 540303 | Potency, µM (series often up to 38.3 µM), for the others: at the top dose activity change, negative = inhibition, most hits filed as inhibitors | cell surface uPA generation assay, qHTS | 0.31% of 330,000 active; active means well fitted inhibition curve with a large enough effect; inconclusive means small, poorly fitted or top-dose-only effect; inactive means no such curve, though single readings can be large or run the other way; tested in mouse RAW 264.7 cells; further: potency means the concentration at half of the fitted maximal effect; on the % scale 0 is the no-effect control and ±100 the full control effect; nearly all actives have a fitted effect of over 55% in size
Numbers without * were called inactive; u = inconclusive; x = not tested or not shown; [ ] = another dose, or the depositor's remark. Compounds with a hit are over-represented: about 5.8% of the library has one in this group of screens. Unless noted, the call rests on the fitted dose curve; in most records, active means well fitted curve in the direction sought with a large enough effect; inconclusive means small, poorly fitted or top-dose-only effect, or another doubt; inactive means no such curve, though single readings can be large; an effect the other way counts as inactive or inconclusive.

SMILES	TRPV1 agonist	RORgamma inh	Gal4-VP16 FLuc	TRPV1 potentiator	uPA surface inh
Oc1cccc2ccc[n+](CC(O)Cn3c4ccccc4c4ccccc43)c12 (stereo unspecified)	-1	-73%	22µM*	8	5%
CC1CC(C)CN(C(=S)Nc2ccc(SC(F)F)cc2)C1 (stereo unspecified)	8	5µM*	11µM*	-6	1%
CNC(=O)c1ccc(NC(=O)Cc2ccc(S(=O)(=O)N3CCOCC3)s2)cc1	2	x	x	-1	0%
O=C(NC(=S)N1CCN(C/C=C/c2ccccc2)CC1)c1c(F)cccc1F	3	1.3µM*	2.8µM*	1	-4%
CC(C)Cn1c([N+](=O)[O-])nc2c1c(=O)[nH]c(=O)n2C	0	8.9µM*	u	-8	u
CN1[C@@H]2CC[C@H]1CC(OC(c1ccccc1)c1ccccc1)C2 (stereo partly specified)	x	-9%[10 µM]	0%	x	x
CSCC[C@H](NC(=O)[C@H](CC(C)C)NC(=O)CCNC(=O)[C@@H](NC(=O)[C@H](Cc1ccccc1)NC(=O)[C@H](CO)NC(=O)[C@@H](N)CC(=O)O)C(C)C)C(N)=O	x	-10%	-4%	x	x
COc1ccc(S(=O)(=O)Cc2ccc(C(=O)N3CCN(c4cccc(C)c4)C(C)C3)o2)cc1 (stereo unspecified)	0	1%	11%	-22	5.6µM*
CSCC[C@H](NC(=O)CNC(=O)CNC(=O)[C@H](CO)NC(=O)[C@H](CCCNC(=N)N)NC(=O)[C@H](CO)NC(=O)[C@H](CC(C)C)NC(=O)[C@H](CC(C)C)NC(=O)CNC(=O)[C@H](C)NC(=O)[C@H](CC(C)C)NC(=O)[C@H](CCCNC(=N)N)NC(=O)[C@H](Cc1cnc[nH]1)NC(=O)[C@@H](NC(=O)[C@@H](N)C(C)C)[C@@H](C)O)C(=O)N[C@H](C(=O)N[C@@H](CCCCN)C(=O)N[C@@H](CO)C(=O)N[C@@H](CC(N)=O)C(=O)N[C@@H](Cc1ccccc1)C(=O)N[C@H](C(=O)N1CCC[C@H]1C(=O)N[C@H](C(=O)N[C@@H](CC(N)=O)C(=O)N[C@H](C(=O)NCC(=O)N[C@@H](CO)C(=O)N[C@@H](CCCCN)C(=O)N[C@@H](C)C(=O)N[C@@H](Cc1ccccc1)C(N)=O)C(C)C)[C@@H](C)O)C(C)C)C(C)C	x	10%	-12%	x	x
S=C1NC2=C(CCC/C2=C\c2ccc(Cl)cc2)C(c2ccc(Cl)cc2)N1 (stereo unspecified)	x	15%	u	x	-1%
O=C(Nc1nnc(CC2=CCCCC2)s1)c1cccs1	28	u	u	-9	-1%
O=C(/C=C/c1ccccc1)NC(NC(=S)Nc1ccc(Cl)cc1)C(Cl)(Cl)Cl (stereo unspecified)	0	u	10µM*	19	-9%
COc1cc2c3nnc(-c4ccc(F)cc4)c-3cn(Cc3cccc(C)c3)c2cc1OC	-2	u	10µM*	1	10%
c1cncc(CNc2cc(-c3ccoc3)ncn2)c1	x	8%	-25%	x	x
CCNC(=O)C12CCC(C)(c3nc4cc(C)c(C)cc4nc31)C2(C)C (stereo unspecified)	4	1%	5%	3	6%
COc1ccc(CCN2CC(C(=O)NCCCn3nc(C)cc3C)CCC2=O)cc1 (stereo unspecified)	-3	-37%	4%	10	0%
COc1ccc(C2C=C3CNS(=O)(=O)C3CC2OC(=O)c2cccs2)cc1 (stereo unspecified)	x	10%	-4%	x	x
COC(=O)C1(Cc2ccccc2)C=C2C(=C(C(C)C)C(=O)C2C)CN1 (stereo unspecified)	x	39%	-5%	x	x
CC(c1n[nH]c(=S)n1-c1ccc(F)cc1)N1CCCCC1 (stereo unspecified)	3	13µM*	u	-4	2%
CCCC(=O)Nc1ccc(C2C(=O)c3ccccc3C2=O)cc1	-1	11µM*	11µM*	2	-3%
Cc1ccc(NC(=S)Nc2ccc3cn[nH]c3c2)cc1C	u	13µM*	5µM*	-21	-1%
CCC(C)C1/C=C\CC(NC(=O)OCC2c3ccccc3-c3ccccc32)CC(=O)N1Cc1ccccc1 (stereo unspecified)	x	x	x	x	-22%
C=CCC1NS(=O)(=O)OC2CCCC12 (stereo unspecified)	2	1%	9%	-8	-21%
CCN1C(C)=C(C(=O)OC)C(c2ccccc2)N2C(=O)[C@](O)(C(=O)OC)C(c3ccccc3)C(C(C)=O)=C12 (stereo partly specified)	x	-29%[10 µM]	1%[10 µM]	x	x
CCC1=C(OC(=O)N(CC)CC)N2C(=O)OC(=NCCOC)[C@]2(C)[C@H]2C1=CC[C@H]1C(=O)N(CC)C(=O)[C@H]12	x	1%	2%	x	x
SMILES	TRPV1 agonist	RORgamma inh	Gal4-VP16 FLuc	TRPV1 potentiator	uPA surface inh
CCn1c(-c2cc(C3CC3)nc3ccccc23)n[nH]c1=S	3	u	-17%	1	4%
O=C(Nc1ccc2c(c1)OCCO2)c1ccccn1	19	7.1µM*	14µM*	-27	3.5µM*
Cc1ccc(NS(=O)(=O)c2ccc(NC(=O)c3cccs3)cc2)c(C)c1	9	u	-14%	-3	-2%
COc1cccc(CN(C)C(=S)Nc2ccc(C)c(C)c2)c1	9	11µM*	20%[10 µM]	-11	14%
COc1cccc(/C=N/NC(=O)c2cc3c(OC)ccc(OC)c3[nH]2)c1O	-5	1.6µM*	2.8µM*	19	6.3µM*
CC(C)(C)NC(=S)N/N=C\c1ccc(-c2ccc([N+](=O)[O-])cc2)o1	17	u	u	13	-3%
CC1=C(C)CS(=O)N(S(=O)(=O)c2ccccc2)C1 (stereo unspecified)	5	8.9µM*	11µM*	1	x
Cc1cc(C(=O)CSc2ncnc3ccccc23)c(C)n1C1CC1	2	x	x	7	5%
Nc1nc2cc(S(=O)(=O)NC3=NCCCCC3)ccc2s1	-2	u	u	-4	-6%
CSc1ccccc1NC(=O)c1ccccn1	12	0.45µM*	1.3µM*	-4	x
CCCn1c(N)c(C(=O)CSc2ncn[nH]2)c(=O)n(C)c1=O	-2	x	x	6	6%
COc1ccc(CC(=O)NCc2ccccc2)cc1	7	34%	8%	-8	u
O=C(O)c1cc(/C=C/C(=O)c2cc(F)ccc2O)c2c(c1)COCO2	0	13µM*	10µM*	13	u
CCC(=O)N1CCN(c2ccc(NC(=O)c3ccc([N+](=O)[O-])o3)cc2Cl)CC1	9	10µM*	-11%	-14	-14%
CCn1ccnc1CN(C)C(=O)c1cc(COc2ccc(OC)c3ccccc23)on1	5	-81%	28µM*	-3	3%
Cn1c(=S)c2[nH]c(SCCN3CCCC3)nc2n(C)c1=O	1	1µM*	u	12	4%
Fc1ccccc1-c1n[nH]c(=S)n1C1CC1	3	10µM*	u	-4	x
COc1ccc(Nc2nc(Nc3ccc(OC)cc3)nc(-n3[nH]c(=O)c(C)c3C)n2)cc1	0	1.3µM*	4µM*	12	-3%
c1ccc(-c2ccc(-c3nc(-c4ccccn4)no3)cc2)cc1	7	2.5µM*	1.4µM*	-3	u
CC(=O)c1sc(Nc2cccc(C)c2)nc1C	4	22%	u	0	-5%
COc1cc(CN(C)Cc2cc(=O)n3ccsc3n2)ccc1OC(F)F	-1	-15%	16µM*	-1	-8%
COc1ccc(C(=O)Sc2nncc3ccccc23)cc1	10	11µM*	u	-8	0%
O=C(O)CCN1C(=O)C(=C2CCCCCC2)SC1=S	3	u	2%	-3	-7%
